Assay results published in PubChem BioAssay (NCI).
About 83,000 compounds went through this panel and 20% of them were active in at least one assay; those are over-represented in the sample as a whole.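 96-well plates, one dose, 48 hours. Percent growth reported; active if below 10.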 Calls of active or inactive are those of the source.

Test system: T-47D breast
Assay: NCI-60 one-dose screen, 48 h (100 = growth as untreated, 0 = no growth, -100 = all killed)
Conditions: 10 µM

**Q.** With CCOC(=O)Nc1ccc2c(c1)C(=O)N(CCOC)c1ccccc1O2 as the compound, how does the growth read?
**A.** Its growth is 30.5% (inactive).

**Q.** For COc1ccc(Nc2ccnc(N3CCN(c4ccnc5cc(Cl)ccc45)CC3)n2)cc1, which growth is on record?
**A.** Its growth is -7.73% (active).

**Q.** With O=C(c1ccccc1)C(Nc1ccccc1)c1ccccc1 (stereo unspecified) as the compound, how does the growth read?
**A.** Its growth is 76.5% (inactive).

**Q.** With Cc1ccc(/C=C2\CN(Cc3cn(CCNc4ccnc5cc(Cl)ccc45)nn3)C/C(=C\c3ccc(C)cc3)C2=O)cc1 as the compound, how does the growth read?
**A.** The growth was -12.3% (active).

**Q.** How did the growth turn out when C[C@]12CC[C@H]3[C@@H](CC=C4C[C@@H](O)CC[C@@]43C)[C@@H]1CC[C@@H]2C(=O)C/C=N/O was run?
**A.** Its growth is 77.2% (inactive).

**Q.** Which growth does the source give for Cc1ccccc1[P+](Cc1ccccc1)(c1ccccc1)c1ccccc1 here?
**A.** The growth was -3.4% (active).

**Q.** With COc1ccccc1Cn1cc2c(c1-c1ccccc1)CCc1cnoc1-2 as the compound, how does the growth read?
**A.** The growth was 29.4% (inactive).

**Q.** For Clc1cc(Cl)c(OCCCCCCN2CCNCC2)c(Cl)c1, which growth is on record?
**A.** Its growth is 39.8% (inactive).

**Q.** How did the growth turn out when Cc1c(C(=O)N[C@H](CO)Cc2ccccc2)[nH]c2ccc(Cl)cc2c1=O was run?
**A.** Its growth is 89.9% (inactive).

**Q.** With CC(C)C(C)C(N)C(=O)O (stereo unspecified) as the compound, how does the growth read?
**A.** Its growth is 102% (inactive).

**Q.** With CCn1nc(-c2ccccn2)c2cccnc2c1=S as the compound, how does the growth read?
**A.** The growth was 42% (inactive).

**Q.** COc1cc(CSc2nc3ccc(Cl)cc3c(=O)n2Cc2ccccc2)cc(OC)c1OC was tested. Which growth did it give?
**A.** Its growth is 33.9% (inactive).

**Q.** C[C@H](NC(=O)[C@@H]1CSSC[C@@H](NC(=O)Cc2nc3ccccc3cc2O)C(=O)NCC(=O)N1C)c1ccccc1 was tested. Which growth did it give?
**A.** Its growth is 77.1% (inactive).

**Q.** For CCOC(=O)[C@@H](Cc1ccccc1)NC(=O)c1[nH]c2ccc(Cl)cc2c(=O)c1C, which growth is on record?
**A.** Its growth is 87.1% (inactive).

**Q.** Which growth does the source give for O=C(Nc1cccc(Cl)c1)OCC(COC(=O)Nc1cccc(Cl)c1)(COC(=O)Nc1cccc(Cl)c1)[N+](=O)[O-] here?
**A.** The growth was 14.7% (inactive).

**Q.** With O=C1/C(=C/c2ccc(O)cc2)Oc2ccc(Cl)cc21 as the compound, how does the growth read?
**A.** The growth was 72.2% (inactive).

**Q.** For COc1cc(/C=C/C(=O)c2cc(-c3ccc(F)cc3)ccc2O)cc(OC)c1OC, which growth is on record?
**A.** The growth was 42.1% (inactive).

**Q.** COc1ccc(C(=O)n2nc(CC(=O)NCc3ccccc3)nc2N)cc1 was tested. Which growth did it give?
**A.** The growth was 105% (inactive).

**Q.** For COc1cc(/C=C/C(=O)c2cc(-c3ccc(C(F)(F)F)cc3)ccc2O)cc(OC)c1OC, which growth is on record?
**A.** Its growth is 35.7% (inactive).

**Q.** How did the growth turn out when CN(C1c2ccccc2Oc2ccccc21)S(=O)(=O)c1cc(Cl)ccc1Cl was run?
**A.** Its growth is 39.3% (inactive).

**Q.** How did the growth turn out when O=C1CC(c2cccc(-c3cccnc3)c2)=Nc2ccc(Br)cc2N1 was run?
**A.** Its growth is -11.6% (active).

**Q.** How did the growth turn out when COc1ccc(-c2oncc2-c2cc(OC)c3c(c2)OCO3)cc1 was run?
**A.** Its growth is 34.7% (inactive).

**Q.** Which growth does the source give for Cc1ccc([P+](Cc2ccc([N+](=O)[O-])cc2)(c2ccc(C)cc2)c2ccc(C)cc2)cc1 here?
**A.** Its growth is 7.03% (active).

**Q.** How did the growth turn out when COc1ccc(C2=NNC(c3sc(Cl)nc3Cl)C2)cc1 (stereo unspecified) was run?
**A.** Its growth is 27.9% (inactive).

**Q.** COc1ccccc1CNCCCN1C(=O)c2ccc3c4c(ccc(c24)C1=O)C(=O)N(CCCNCCNCCCN)C3=O was tested. Which growth did it give?
**A.** The growth was 17.9% (inactive).

**Q.** For C[C@@H]1C(=O)N(C[C@H](Cc2ccccc2)NC(=O)OCc2ccccc2)[C@]1(Cc1ccccc1)C(=O)OCc1ccccc1, which growth is on record?
**A.** Its growth is 7.82% (active).

**Q.** Cc1cccc2c(Nc3ccc(NS(C)(=O)=O)cc3)c3ccc([N+](=O)[O-])cc3nc12 was tested. Which growth did it give?
**A.** Its growth is 0.696% (active).

**Q.** For O=C(Cn1ccc(=O)[nH]c1=O)c1ccc([N+](=O)[O-])o1, which growth is on record?
**A.** The growth was 80.4% (inactive).

**Q.** How did the growth turn out when CC1(C)CCc2cc(-c3ccn(S(=O)(=O)c4ccc(Cl)cc4)n3)ccc2O1 was run?
**A.** The growth was 54.1% (inactive).

**Q.** How did the growth turn out when COc1cc(-c2nc(-c3nnc(-c4cccnc4)o3)c3ccccn23)cc(OC)c1OC was run?
**A.** The growth was 100% (inactive).

**Q.** NCCNc1ccc2cc(-c3nc4ccccc4[nH]3)c(=O)oc2c1 was tested. Which growth did it give?
**A.** The growth was 82.2% (inactive).

**Q.** Nc1cc2c(cc1Cl)-c1ccc(Cl)cc1C2=O was tested. Which growth did it give?
**A.** The growth was 59.6% (inactive).

**Q.** With C[n+]1c(/C=C/c2c[nH]c3ccccc23)ccc2ccccc21 as the compound, how does the growth read?
**A.** Its growth is 12.1% (inactive).

**Q.** For N#C/C(=C\N1C(=O)/C(=C/c2cccc([N+](=O)[O-])c2)SC1=S)c1nc2ccccc2s1, which growth is on record?
**A.** Its growth is 54.7% (inactive).

**Q.** How did the growth turn out when COC(=O)C1(C(=O)OC)C2C(=O)C3C(C21)C3(C(=O)OC(C)(C)C)C(=O)OC(C)(C)C (stereo unspecified) was run?
**A.** The growth was 102% (inactive).

**Q.** With COc1ccc(/C(=C/c2cc(OC)c(OC)cc2[N+](=O)[O-])C(=O)O)cc1 as the compound, how does the growth read?
**A.** The growth was 94.8% (inactive).

**Q.** For O=CNc1c(Cl)cc2c(c1Cl)Cc1cc([N+](=O)[O-])ccc1-2, which growth is on record?
**A.** Its growth is 30.6% (inactive).

**Q.** How did the growth turn out when CCCCCC(CCC)COC(=O)c1ccc(OC)cc1 (stereo unspecified) was run?
**A.** The growth was 87.7% (inactive).

Test system: BT-549 breast
Assay: as above
Conditions: 10 µM

**Q.** Which growth does the source give for CCOC(=O)Nc1ccc2c(c1)C(=O)N(CCOC)c1ccccc1O2 here?
**A.** The growth was 52.8% (inactive).

**Q.** Which growth does the source give for COc1ccc(Nc2ccnc(N3CCN(c4ccnc5cc(Cl)ccc45)CC3)n2)cc1 here?
**A.** Its growth is -11.5% (active).

**Q.** How did the growth turn out when O=C(c1ccccc1)C(Nc1ccccc1)c1ccccc1 (stereo unspecified) was run?
**A.** Its growth is 94.4% (inactive).

**Q.** How did the growth turn out when Cc1ccc(/C=C2\CN(Cc3cn(CCNc4ccnc5cc(Cl)ccc45)nn3)C/C(=C\c3ccc(C)cc3)C2=O)cc1 was run?
**A.** The growth was -71% (active).

**Q.** With C[C@]12CC[C@H]3[C@@H](CC=C4C[C@@H](O)CC[C@@]43C)[C@@H]1CC[C@@H]2C(=O)C/C=N/O as the compound, how does the growth read?
**A.** The growth was 90.2% (inactive).

**Q.** Cc1ccccc1[P+](Cc1ccccc1)(c1ccccc1)c1ccccc1 was tested. Which growth did it give?
**A.** Its growth is 10.3% (inactive).

**Q.** For COc1ccccc1Cn1cc2c(c1-c1ccccc1)CCc1cnoc1-2, which growth is on record?
**A.** Its growth is 46.9% (inactive).

**Q.** For Clc1cc(Cl)c(OCCCCCCN2CCNCC2)c(Cl)c1, which growth is on record?
**A.** The growth was 70.4% (inactive).

**Q.** Cc1c(C(=O)N[C@H](CO)Cc2ccccc2)[nH]c2ccc(Cl)cc2c1=O was tested. Which growth did it give?
**A.** Its growth is 107% (inactive).

**Q.** With CC(C)C(C)C(N)C(=O)O (stereo unspecified) as the compound, how does the growth read?
**A.** Its growth is 90.7% (inactive).

**Q.** For CCn1nc(-c2ccccn2)c2cccnc2c1=S, which growth is on record?
**A.** Its growth is 104% (inactive).

**Q.** How did the growth turn out when COc1cc(CSc2nc3ccc(Cl)cc3c(=O)n2Cc2ccccc2)cc(OC)c1OC was run?
**A.** The growth was 21.7% (inactive).

**Q.** For C[C@H](NC(=O)[C@@H]1CSSC[C@@H](NC(=O)Cc2nc3ccccc3cc2O)C(=O)NCC(=O)N1C)c1ccccc1, which growth is on record?
**A.** Its growth is 83.8% (inactive).

**Q.** How did the growth turn out when CCOC(=O)[C@@H](Cc1ccccc1)NC(=O)c1[nH]c2ccc(Cl)cc2c(=O)c1C was run?
**A.** Its growth is 108% (inactive).

**Q.** Which growth does the source give for O=C(Nc1cccc(Cl)c1)OCC(COC(=O)Nc1cccc(Cl)c1)(COC(=O)Nc1cccc(Cl)c1)[N+](=O)[O-] here?
**A.** The growth was 50.8% (inactive).

**Q.** Which growth does the source give for O=C1/C(=C/c2ccc(O)cc2)Oc2ccc(Cl)cc21 here?
**A.** Its growth is 63.1% (inactive).

**Q.** How did the growth turn out when COc1cc(/C=C/C(=O)c2cc(-c3ccc(F)cc3)ccc2O)cc(OC)c1OC was run?
**A.** Its growth is 88% (inactive).

**Q.** For COc1ccc(C(=O)n2nc(CC(=O)NCc3ccccc3)nc2N)cc1, which growth is on record?
**A.** Its growth is 102% (inactive).

**Q.** Which growth does the source give for COc1cc(/C=C/C(=O)c2cc(-c3ccc(C(F)(F)F)cc3)ccc2O)cc(OC)c1OC here?
**A.** Its growth is 73.2% (inactive).

**Q.** Which growth does the source give for CN(C1c2ccccc2Oc2ccccc21)S(=O)(=O)c1cc(Cl)ccc1Cl here?
**A.** The growth was 71.9% (inactive).

**Q.** O=C1CC(c2cccc(-c3cccnc3)c2)=Nc2ccc(Br)cc2N1 was tested. Which growth did it give?
**A.** The growth was -3.46% (active).

**Q.** With COc1ccc(-c2oncc2-c2cc(OC)c3c(c2)OCO3)cc1 as the compound, how does the growth read?
**A.** The growth was 2.88% (active).

**Q.** With Cc1ccc([P+](Cc2ccc([N+](=O)[O-])cc2)(c2ccc(C)cc2)c2ccc(C)cc2)cc1 as the compound, how does the growth read?
**A.** Its growth is 17.2% (inactive).

**Q.** How did the growth turn out when COc1ccc(C2=NNC(c3sc(Cl)nc3Cl)C2)cc1 (stereo unspecified) was run?
**A.** Its growth is 53.3% (inactive).

**Q.** For COc1ccccc1CNCCCN1C(=O)c2ccc3c4c(ccc(c24)C1=O)C(=O)N(CCCNCCNCCCN)C3=O, which growth is on record?
**A.** Its growth is 69.4% (inactive).

**Q.** How did the growth turn out when C[C@@H]1C(=O)N(C[C@H](Cc2ccccc2)NC(=O)OCc2ccccc2)[C@]1(Cc1ccccc1)C(=O)OCc1ccccc1 was run?
**A.** Its growth is 62.9% (inactive).

**Q.** How did the growth turn out when Cc1cccc2c(Nc3ccc(NS(C)(=O)=O)cc3)c3ccc([N+](=O)[O-])cc3nc12 was run?
**A.** The growth was 29.1% (inactive).

**Q.** With O=C(Cn1ccc(=O)[nH]c1=O)c1ccc([N+](=O)[O-])o1 as the compound, how does the growth read?
**A.** The growth was 99.4% (inactive).

**Q.** CC1(C)CCc2cc(-c3ccn(S(=O)(=O)c4ccc(Cl)cc4)n3)ccc2O1 was tested. Which growth did it give?
**A.** Its growth is 88.8% (inactive).

**Q.** How did the growth turn out when COc1cc(-c2nc(-c3nnc(-c4cccnc4)o3)c3ccccn23)cc(OC)c1OC was run?
**A.** Its growth is 97.7% (inactive).

**Q.** How did the growth turn out when NCCNc1ccc2cc(-c3nc4ccccc4[nH]3)c(=O)oc2c1 was run?
**A.** The growth was 84.9% (inactive).

**Q.** How did the growth turn out when Nc1cc2c(cc1Cl)-c1ccc(Cl)cc1C2=O was run?
**A.** The growth was 100% (inactive).

**Q.** With C[n+]1c(/C=C/c2c[nH]c3ccccc23)ccc2ccccc21 as the compound, how does the growth read?
**A.** The growth was 94.7% (inactive).

**Q.** Which growth does the source give for N#C/C(=C\N1C(=O)/C(=C/c2cccc([N+](=O)[O-])c2)SC1=S)c1nc2ccccc2s1 here?
**A.** Its growth is 78.3% (inactive).

**Q.** With COC(=O)C1(C(=O)OC)C2C(=O)C3C(C21)C3(C(=O)OC(C)(C)C)C(=O)OC(C)(C)C (stereo unspecified) as the compound, how does the growth read?
**A.** The growth was 101% (inactive).

**Q.** Which growth does the source give for COc1ccc(/C(=C/c2cc(OC)c(OC)cc2[N+](=O)[O-])C(=O)O)cc1 here?
**A.** Its growth is 111% (inactive).

**Q.** With O=CNc1c(Cl)cc2c(c1Cl)Cc1cc([N+](=O)[O-])ccc1-2 as the compound, how does the growth read?
**A.** The growth was 95.8% (inactive).

**Q.** For CCCCCC(CCC)COC(=O)c1ccc(OC)cc1 (stereo unspecified), which growth is on record?
**A.** Its growth is 104% (inactive).
